# From PubChem BioAssay (EPA / NIEHS)
# Activity calls are given as the source filed them. How the source made its calls: active means hit-call score of the fitted dose curve at least 0.9, where 1 is the maximum; inconclusive means response in the unintended direction; inactive means score below 0.9.
# Target: Estrogen receptor (Homo sapiens) (UniProt P03372)
# Assay: OT_ERa_GFPERaERE_0120: Odyssey Thera (OT) 2-hour HeLa Transcription Induction Assay for Estrogen Receptor (AID 2283382)
# Outline: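 HeLa cells were dosed with test chemical and read 2 hours later for GFP-ERα/ERE-linked fluorescent protein induction by fluorescence microscopy. Gain-of-signal was fitted relative to DMSO baseline, quantified by high content image analysis.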
# Chain of Estrogen receptor (Homo sapiens) (P03372 whole entry, looked up): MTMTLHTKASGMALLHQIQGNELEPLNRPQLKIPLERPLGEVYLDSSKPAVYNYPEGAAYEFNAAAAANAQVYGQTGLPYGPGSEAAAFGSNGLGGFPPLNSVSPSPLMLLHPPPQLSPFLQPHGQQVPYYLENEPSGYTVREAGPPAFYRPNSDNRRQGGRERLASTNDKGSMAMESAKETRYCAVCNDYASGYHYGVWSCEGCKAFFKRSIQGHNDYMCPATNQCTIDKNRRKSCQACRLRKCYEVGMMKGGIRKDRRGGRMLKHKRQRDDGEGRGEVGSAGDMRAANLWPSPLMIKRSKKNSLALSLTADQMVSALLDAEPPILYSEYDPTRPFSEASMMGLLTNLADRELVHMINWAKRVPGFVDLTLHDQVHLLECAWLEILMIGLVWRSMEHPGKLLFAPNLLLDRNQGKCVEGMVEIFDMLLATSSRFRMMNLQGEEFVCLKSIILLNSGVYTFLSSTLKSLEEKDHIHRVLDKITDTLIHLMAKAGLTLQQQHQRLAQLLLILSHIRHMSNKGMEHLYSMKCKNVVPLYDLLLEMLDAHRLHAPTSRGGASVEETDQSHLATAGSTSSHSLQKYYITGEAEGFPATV
SMILES,outcome,AC50
Cc1cc(F)ccc1-c1cc(N2CC[C@@H](O)[C@H]2CO)ncc1N(C)C(=O)C(C)(C)c1cc(C(F)(F)F)cc(C(F)(F)F)c1,inactive,–
Clc1cc(Cl)c2c(c1)N=C1CCCCCN1C2,inactive,–
NCc1cccc(C2CCN(C(=O)c3ccc(C#Cc4ccccc4F)o3)CC2)c1,–,12 µM (active)
c1ccc2ccccc2c1,inactive,–
OCCO,inactive,–
CN(C)C(=O)C1(N2CCCCC2)CCN(CC[C@@]2(c3ccc(Cl)c(Cl)c3)CN(C(=O)c3ccccc3)CCO2)CC1,–,14.8 µM (active)
Clc1ccccc1C(c1ccccc1)(c1ccccc1)n1ccnc1,inactive,–
NC(=O)c1nc(-c2cccc(-c3cc(F)ccc3OCC(F)(F)C(F)(F)F)c2)n[nH]1,inactive,–
O=c1[nH]sc2ccccc12,inactive,–
CC(=O)N1CCN(c2ccc(OC[C@H]3CO[C@](Cn4ccnc4)(c4ccc(Cl)cc4Cl)O3)cc2)CC1,–,94 µM (active)
CC(C)(O)c1ccc(CNC(=O)c2cccnc2Oc2ccc3nonc3c2)cc1,inactive,–
CN(C)c1ccc(C(=C2C=CC(=[N+](C)C)C=C2)c2ccc(N(C)C)cc2)cc1,inactive,–
O=C1c2ccccc2C(=O)N1CCc1noc(-c2ccc(CN3CCCCCC3)s2)n1,inactive,–
CCCCCc1ccc(N)cc1,inactive,–
CCCCCCCCN(C)CCCCCCCC,inactive,–
CCOC(=O)O[C@H](C)OC(=O)c1ccc2c(c1)cc(C(=O)NC1CCN(C(C)C)CC1)n2Cc1cc(-c2ccc(Cl)s2)on1,–,23.8 µM (active)
